# Results published in PubChem BioAssay.
# Several values for one entry are separate records, joined by “and”; a condition that tells them apart may be missing. Equal values may be shown once. Results filed as inconclusive are left out. Activity calls are given as the source filed them. Unless noted, the rule behind the calls is not given here.
# Legend:
# [1] = circadian clock period modulators, cell-based, LOPAC library, luminescence reporter (AID 2774); details: circadian reporter cells, at 7 µM, actives lie on both sides;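 note: values are relative to mean of DMSO wells on each plate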
# [2] = tested on: Hepatitis C virus NS3 helicase; assay: HCV NS3 helicase inhibitors, primary screen, biochemical, fluorescence polarization, LOPAC1280 library (AID 687035; in the data active = inhibition above about 37%); details: Purified HCV NS3 helicase, Cy5-dT15 ssDNA binding fluorescence polarization; stronger effect = higher value; concentration not given here
# [3] = Cy5 fluorescence quenching or enhancement artefacts, artefact control for HCV NS3 helicase inhibitor project, biochemical, LOPAC1280 (AID 687037); details: Cy5-DNA-NS3h complex fluorescence interference counterscreen
# [4] = tested on: Aerobactin synthetase IucA (Klebsiella pneumoniae); assay: IucA aerobactin synthetase inhibitors, biochemical, Tocris library, absorbance (AID 1345561); details: purified IucA enzyme assay, absorbance (OD) read-out; stronger effect = lower value;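 tested at 8 µM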;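 note: 100% = enzyme without compound and 0% = no enzyme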
# [5] = tested on: Aerobactin synthetase IucA (Klebsiella pneumoniae, hypervirulent); assay: IucA enzyme inhibition, biochemical, LOPAC library, absorbance readout (AID 1346212); details: IucA enzyme assay, absorbance (OD) readout; stronger effect = lower value;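 tested at 8 µM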;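 note: 100% = no compound wells and 0% = no enzyme wells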
# [6] = sensitizers of A549 cells to miR-34 induction, primary screen, imaging, A549 dox-inducible miR-34, nuclei and caspase counts (AID 1347080;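 active = compounds whose cell count with miR-34 switched on is under 0.7 times the count with it off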); details: A549 miR-34 inducible, Hoechst nuclei count, 48 h
# [7] = phospholipid biosynthesis inhibitors in animal cells, primary screen, cell-based, LOPAC library, screen 4 (AID 1347384); details: phospholipid biosynthesis inhibition screen, at 10 µM
# [8] = viability rescue of complex I mutant cybrids, primary screen, cell-based, galactose medium, ATP luminescence (AID 1645843;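 active = z-score of at least 1.8 in each of two replicates, scored against plate mean and spread of sample wells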;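 note: positive z means more ATP and so rescue of galactose-driven cybrid death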); details: complex I mutant cybrid cells, 72 h, stronger effect = higher value
# [9] = molecular target: ATP-dependent translocase ABCB1 (Homo sapiens) (UniProt P08183); assay: MDR1 (ABCB1) efflux transporter inhibition, cell-based (AID 377; in the data active = fluorescence slope change above about 50%); details: MDR1-expressing cells, fluorescent substrate accumulation slope; stronger effect = higher value; concentration not given here
# [10] = hESC survival regulators, cell-based (AID 493140); details: human embryonic stem cell survival screen; stronger effect = higher value;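 note: cells exposed to compounds for four days before counting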
# [11] = liver-stage malaria parasite growth inhibition, primary screen, cell-based, HepG2, luciferase luminescence, HepG2 viability (AID 624349; in the data active = parasite load remaining mostly below about 12%, no sharp cut-off; inactive = mostly above about 10%;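 note: 100% = mean of DMSO negative control wells on the same plate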); details: P. berghei liver stage in HepG2, luciferase luminescence, concentration not given here; parasite load remaining: stronger effect = lower value; viability: measured here: HepG2 viability without parasites
# [12] = differential killing of epithelial or mesenchymal cells, primary screen, imaging, PC-3E GFP, TEM4-18 mCherry, co-culture (AID 1345086;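 active = compounds killing one labelled cell type while sparing the other, by normalised counts and ratio limits, not self-fluorescent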;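 for all read-outs here: cells exposed to compound for 72 h before imaging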;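 for red/green cell ratio (normalised): normalised mesenchymal count divided by normalised epithelial count so high means epithelial killing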); details: imaging cell counts, at 1 µM; for red/green cell ratio (normalised): actives lie on both sides
# [13] = molecular target: Mitogen-activated protein kinase 7 (Homo sapiens) (UniProt Q13164); assay: ERK5 transactivation activators in reporter cells, primary screen, cell-based, HTS (AID 1508626;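 active = luciferase signal above three times the same-plate solvent-only control wells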;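 note: luciferase driven by Gal4-ERK5 fusion binding five Gal4 sites before minimal TATA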); details: HeLa Gal4-ERK5 transactivation, 18 h, at 5 µM, stronger effect = higher value
# [14] = growth inhibition of DIPG glioma cells, dose response, cell-based, SU-DIPG-XVII, MIPE5.0, CellTiter-Glo, qHTS (AID 1347060; cut-off not given, nearly all actives have AC50 up to about 26 µM); details: SU-DIPG-XVII viability, CellTiter-Glo ATP luminescence
# [15] = growth inhibition of DIPG glioma cells, dose response, cell-based, SU-DIPG-XIII, MIPE4.0, CellTiter-Glo, qHTS (AID 1347061; cut-off not given, nearly all actives have AC50 up to about 37 µM;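 note: cells exposed to compound for 48 hours before readout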); details: SU-DIPG-XIII viability, CellTiter-Glo ATP luminescence
# [16] = growth inhibition of DIPG glioma cells, dose response, cell-based, JHH-DIPG-1, MIPE4.0, CellTiter-Glo, qHTS (AID 1347062; cut-off not given, nearly all actives have AC50 up to about 27 µM); details: JHH-DIPG-1 viability, CellTiter-Glo ATP luminescence
# [17] = growth inhibition of DIPG glioma cells, dose response, cell-based, SU-DIPG-IV, MIPE4.0, CellTiter-Glo, qHTS (AID 1347063; cut-off not given, nearly all actives have AC50 up to about 30 µM;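 note: compound exposure lasted 48 hours before the viability readout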); details: SU-DIPG-IV viability, CellTiter-Glo ATP luminescence
# [18] = viability loss in pontine glioma line – cell-based, SU-DIPG-XXV, MIPE5.0, CellTiter-Glo, qHTS, dose response (AID 1347065; cut-off not given, nearly all actives have AC50 up to about 26 µM;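 note: cells exposed to compound for 48 hours before ATP readout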); details: CellTiter-Glo ATP luminescence
# [19] = SU-DIPG-VI glioma cell viability, MIPE4.0 library, CellTiter-Glo luminescence, qHTS (AID 1347066; cut-off not given, nearly all actives have AC50 up to about 30 µM;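 note: cells exposed to compound for 48 hours before readout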); details: CellTiter-Glo ATP luminescence
# [20] = JHH-DIPG-1 glioma cell viability, MIPE5.0 library, CellTiter-Glo luminescence, qHTS (AID 1347067; cut-off not given, nearly all actives have AC50 up to about 26 µM;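 note: cells exposed to compound for 48 hours before readout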); details: JHH-DIPG-1 glioma viability, CellTiter-Glo ATP luminescence
# [21] = measured here: relative caspase fold change +Dox/-Dox
# [22] = measured here: total cells with miR-34 induction, stronger effect = lower value
# [23] = measured here: total cells without miR-34 induction
# [24] = measured here: epithelial PC-3E GFP cell survival
# [25] = measured here: mesenchymal TEM4-18 mCherry cell survival
# ATP-dependent translocase ABCB1 (Homo sapiens), sequence (P08183 whole entry, looked up): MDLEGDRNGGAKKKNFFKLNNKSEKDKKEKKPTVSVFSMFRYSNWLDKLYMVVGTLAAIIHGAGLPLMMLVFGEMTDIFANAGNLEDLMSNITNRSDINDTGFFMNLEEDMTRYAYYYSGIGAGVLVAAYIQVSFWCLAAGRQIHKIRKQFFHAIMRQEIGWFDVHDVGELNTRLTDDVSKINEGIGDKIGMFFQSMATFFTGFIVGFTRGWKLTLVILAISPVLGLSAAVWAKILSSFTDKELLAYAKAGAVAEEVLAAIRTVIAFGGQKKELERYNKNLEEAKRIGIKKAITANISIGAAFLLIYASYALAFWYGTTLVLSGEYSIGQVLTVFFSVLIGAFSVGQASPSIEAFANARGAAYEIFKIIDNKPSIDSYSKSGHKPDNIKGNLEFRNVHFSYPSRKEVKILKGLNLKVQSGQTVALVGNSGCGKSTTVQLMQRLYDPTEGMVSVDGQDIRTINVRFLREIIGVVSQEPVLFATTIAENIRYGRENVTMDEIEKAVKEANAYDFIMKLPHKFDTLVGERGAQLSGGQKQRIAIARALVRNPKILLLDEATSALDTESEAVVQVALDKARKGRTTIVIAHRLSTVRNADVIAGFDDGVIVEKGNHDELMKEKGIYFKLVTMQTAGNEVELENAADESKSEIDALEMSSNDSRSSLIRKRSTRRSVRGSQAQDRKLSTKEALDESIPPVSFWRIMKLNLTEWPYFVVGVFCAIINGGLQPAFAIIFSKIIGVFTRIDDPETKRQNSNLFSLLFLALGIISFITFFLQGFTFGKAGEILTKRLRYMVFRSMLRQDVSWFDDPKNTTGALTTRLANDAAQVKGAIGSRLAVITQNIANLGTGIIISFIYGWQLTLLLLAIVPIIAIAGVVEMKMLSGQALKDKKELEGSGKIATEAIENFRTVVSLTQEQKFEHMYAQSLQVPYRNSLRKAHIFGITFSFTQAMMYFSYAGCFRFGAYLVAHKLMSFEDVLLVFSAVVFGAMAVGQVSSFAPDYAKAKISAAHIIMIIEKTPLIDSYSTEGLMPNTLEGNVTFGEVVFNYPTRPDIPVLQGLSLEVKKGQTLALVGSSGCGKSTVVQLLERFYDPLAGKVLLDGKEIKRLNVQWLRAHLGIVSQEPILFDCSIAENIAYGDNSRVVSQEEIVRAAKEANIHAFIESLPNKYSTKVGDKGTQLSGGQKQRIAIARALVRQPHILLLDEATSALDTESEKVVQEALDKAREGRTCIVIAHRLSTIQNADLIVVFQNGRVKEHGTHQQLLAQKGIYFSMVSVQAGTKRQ
# Mitogen-activated protein kinase 7 (Homo sapiens), sequence (Q13164 whole entry, looked up, the tested form may be a part): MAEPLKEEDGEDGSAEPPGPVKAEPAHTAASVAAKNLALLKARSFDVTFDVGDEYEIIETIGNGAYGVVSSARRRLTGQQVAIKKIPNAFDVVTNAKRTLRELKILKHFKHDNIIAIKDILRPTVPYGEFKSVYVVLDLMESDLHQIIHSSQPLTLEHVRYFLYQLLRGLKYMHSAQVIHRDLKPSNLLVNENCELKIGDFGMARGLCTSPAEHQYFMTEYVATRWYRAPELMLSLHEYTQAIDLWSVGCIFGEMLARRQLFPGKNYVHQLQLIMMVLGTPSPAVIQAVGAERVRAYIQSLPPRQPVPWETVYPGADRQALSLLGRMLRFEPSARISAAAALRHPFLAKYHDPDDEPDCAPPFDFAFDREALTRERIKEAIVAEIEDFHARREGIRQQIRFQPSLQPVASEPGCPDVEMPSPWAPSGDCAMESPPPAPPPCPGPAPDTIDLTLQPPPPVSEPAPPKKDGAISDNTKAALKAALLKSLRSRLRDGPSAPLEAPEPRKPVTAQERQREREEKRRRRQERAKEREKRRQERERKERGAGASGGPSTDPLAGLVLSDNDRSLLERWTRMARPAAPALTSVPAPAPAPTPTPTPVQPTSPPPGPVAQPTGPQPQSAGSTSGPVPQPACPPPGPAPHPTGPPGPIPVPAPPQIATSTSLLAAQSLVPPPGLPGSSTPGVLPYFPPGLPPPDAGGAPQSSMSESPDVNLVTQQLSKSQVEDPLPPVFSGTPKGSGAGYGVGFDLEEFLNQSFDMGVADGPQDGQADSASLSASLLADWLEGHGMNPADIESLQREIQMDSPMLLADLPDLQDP
compound,measurement,setting,value
CC(=O)NCCc1c[nH]c2ccccc12,period change,[1],0.04 h (inactive)
same,inhibition,[2],-3% (inactive)
same,fluorescence ratio (interference),[3],0.9 (inactive)
same,remaining activity,[4],90.2% (inactive)
same,remaining activity,[5],105% (inactive)
same,fold change,[6]; stronger effect = lower value,1.01 (inactive) and 0.947 (inactive)
same,fold change,[6]; [21],0.736 and 0.687
same,cell count,[6]; [22],10200 and 9110
same,cell count,[6]; [23],10200 and 9620
same,outcome,[7],inactive
same,z-score,[8],0.505 (inactive) and 0.035 (inactive)
c1cncc(C2=NCCC2)c1,fluorescence slope change,[9],24.1% (inactive)
same,survival,[10],4.17 (inactive)
same,parasite load remaining,[11],113% (inactive)
same,viability,[11],106%
same,red/green cell ratio (normalised),[12],0.94 (inactive)
same,normalised cell number,[12]; [24],1
same,normalised cell number,[12]; [25],0.94
same,fold change,[6]; stronger effect = lower value,0.891 (inactive)
same,fold change,[6]; [21],1.54
same,cell count,[6]; [22],7680
same,cell count,[6]; [23],8620
same,luciferase signal,[13],48 AU (inactive)
CCCN1CCO[C@@H]2c3cc(O)ccc3OC[C@H]21,period change,[1],-0.065 hour (inactive) and 0.1 hour (inactive)
same,inhibition,[2],-4% (inactive) and -2% (inactive)
same,fluorescence ratio (interference),[3],1 (inactive)
same,remaining activity,[4],109% (inactive)
same,remaining activity,[5],102% (inactive)
same,outcome,[14],inactive
same,outcome,[15],inactive
same,outcome,[16],inactive
same,outcome,[17],inactive
same,outcome,[18],inactive
same,outcome,[19],inactive
same,outcome,[20],inactive
same,fold change,[6]; stronger effect = lower value,0.978 (inactive) and 0.932 (inactive)
same,fold change,[6]; [21],1.67 and 0.977
same,cell count,[6]; [22],9750 and 8460
same,cell count,[6]; [23],9980 and 9070
same,z-score,[8],0.53 (inactive) and -0.06 (inactive)
C=CC[C@]1(O)CCC2C3CCC4=CC(=O)CCC4=C3C=C[C@@]21C (some centres not stated),parasite load remaining,[11],26.4% (inactive)
same,viability,[11],98.9%
same,red/green cell ratio (normalised),[12],0.86 (inactive)
same,normalised cell number,[12]; [24],0.92
same,normalised cell number,[12]; [25],0.79
same,fold change,[6]; stronger effect = lower value,0.89 (inactive)
same,fold change,[6]; [21],1.39
same,cell count,[6]; [22],10300
same,cell count,[6]; [23],11500
C#CCOC(=O)C1=CCCN(C)C1,period change,[1],-0.055 h (inactive)
same,inhibition,[2],-1% (inactive)
same,fluorescence ratio (interference),[3],1 (inactive)
same,remaining activity,[4],105% (inactive)
same,remaining activity,[5],121% (inactive)
same,fold change,[6]; stronger effect = lower value,1.05 (inactive)
same,fold change,"[6]; stronger effect = lower value, cell number ratio, induced over uninduced",0.926 (inactive)
same,fold change,[6]; [21],1.99 and 0.981
same,cell count,[6]; [22],10200 and 8480
same,cell count,[6]; [23],9640 and 9160
same,outcome,[7],inactive
same,z-score,[8],-0.93 (inactive) and -0.57 (inactive)
CC(C)(C)c1o[nH]c(=O)c1CC(N)C(=O)O (configuration not stated),period change,[1],-0.635 h (inactive)
same,inhibition,[2],-1% (inactive)
same,fluorescence ratio (interference),[3],1 (inactive)
same,remaining activity,[4],108% (inactive)
same,remaining activity,[5],110% (inactive)
same,fold change,[6]; stronger effect = lower value,1 (inactive) and 0.891 (inactive)
same,fold change,[6]; [21],1.8 and 0.776
same,cell count,[6]; [22],10700 and 8780
same,cell count,[6]; [23],10700 and 9850
same,outcome,[7],inactive
same,z-score,[8],-0.285 (inactive) and -0.155 (inactive)
